Results from PubChem BioAssay (NCI).
Compounds without any hit were thinned out: in the full panel of roughly 83,000, 20% have a hit.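 Activity criterion: percent growth below 10, measured after cells in 96-well plates were exposed to a single compound concentration for 48 hours.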 Unmarked numbers belong to inactive results. Calls of active or inactive are those of the source.

Assays:
Test in all cases: NCI-60 one-dose screen, 48 h (100 = growth as untreated, 0 = no growth, -100 = all killed)
Conditions in all cases: 10 µM unless noted
[1] = tested on: HCT-15 colon
[2] = tested on: HT29 colon
[3] = tested on: SNB-75 CNS
[4] = tested on: SNB-19 CNS
[5] = tested on: U251 CNS
[6] = tested on: PC-3 prostate
[7] = tested on: SK-MEL-5 melanoma
[8] = tested on: UACC-62 melanoma
[9] = tested on: LOX IMVI melanoma
[10] = tested on: SK-MEL-28 melanoma
[11] = tested on: SK-MEL-2 melanoma
[12] = tested on: SN12C renal
[13] = tested on: UO-31 renal
[14] = tested on: TK-10 renal
[15] = tested on: ACHN renal
[16] = tested on: CAKI-1 renal
[17] = tested on: CCRF-CEM leukemia
[18] = tested on: MOLT-4 leukemia
[19] = tested on: A498 renal

Row | SMILES | growth [1] | growth [2] | growth [3] | growth [4] [%] | growth [5] | growth [6] | growth [7] [%] | growth [8] | growth [9] | growth [10] [%] | growth [11] | growth [12] [%] | growth [13] [%] | growth [14] [%] | growth [15] | growth [16] [%] | growth [17] | growth [18] | growth [19]
1 | CCN(C(=O)c1cc2ccccc2[nH]1)[C@H]1CCC[C@@H](NCc2ccc(OC)cc2)C1 | 81% | 76.2% | 80.6% | 91.3 | 101% | 88.5% | 91.2 | 95.6% | 89% | 98.3 | 100% | 92.2 | 66 | 81 | 94.7% | 96 | 102% | 70.2% | –
2 | Clc1nc(-c2cccnc2)nc2sc3c(c12)CCCCCC3 | 98.9% | 100% | 91.3% | 96.2 | 91.3% | 94.7% | 96.8 | 91.3% | 100% | 104 | 105% | 99.6 | 101 | 103 | 105% | 93.8 | 83.4% | 90% | –
3 | CCOC(=O)C1=C(CSC(=S)N(C2CCCCC2)C2CCCCC2)N(C)C(=O)NC1c1ccccc1 (centres undefined) | 39.6% | 22% | 71.8% | 49.2 | 39.5% | 21.6% | 14.7 | 46.1% | 33% | 75.8 | 55.6% | 71.2 | 44.5 | 74 | 37.8% | 25.4 | 35.3% | 28.2% | –
4 | COc1cc(OC)c(C(=O)/C=C/c2cccc(C(F)(F)F)c2)c(OC)c1 | 6.82% (active) | 3.81% (active) | 19.2% | 14.2 | 9.44% (active) | 41.9% | 13.2 | -12.1% (active) | -16.7% (active) | 39.1 | -16.1% (active) | 19.2 | 26.9 | 15.1 | 3.47% (active) | 33.8 | 4.41% (active) | 1.4% (active) | –
5 | COc1ccc(-c2nc3sccn3c2-c2ccnc(NCCCNS(=O)(=O)c3ccc4ccccc4c3)n2)cc1 | 44.9% | 44.1% | 85.5% | 86.1 | 67.3% | 66.8% | 42.3 | 54.5% | 53.9% | 80 | 84.6% | 79.5 | 60.7 | 89.8 | 60% | 77.5 | 53.8% | 47.5% | –
6 | CC(C)CCN(CCCNc1c2c(nc3ccccc13)CCCC2)CCC(C)C | 72.9% | 46.3% | 76.8% | 87.2 | 65.1% | 73.6% | 83.1 | 97.2% | 76.4% | 86.2 | 109% | 89.7 | 56.5 | 93.8 | 98% | 76.5 | 74.3% | 70.7% | –
7 | O=S(=O)(NCCCNc1nccc(-c2c(-c3ccccc3)nc3sccn23)n1)c1ccc(F)cc1 | 19.4% | 29% | 44% | 75.1 | 46.4% | 60.6% | 14.3 | 23.1% | 23.7% | 56.3 | 53.8% | 44.1 | 24.9 | 72.7 | 26.6% | 33.1 | 31.2% | 38.4% | –
8 | Nc1c(C(=O)Nc2ccccc2)sc2nc3c(cc12)CCCCC3 | 20.1% | -15.5% (active) | -6.57% (active) | 22.1 | 13.8% | 9.02% (active) | 11.3 | 5.45% (active) | 22.1% | 36.6 | 12.6% | 45.3 | 21.5 | 21.6 | 30.3% | – | 2.92% (active) | 29.2% | -5.02% (active)
